Source: PubChem BioAssay
DAX1 inh-1 = inhibits human nuclear receptor DAX1; hit rate 0.99% among 340,000; HEK293 Gal4-DAX1 luciferase reporter, luminescence; inhibition, % at 6.75 µM; P51843;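 active = inhibition above the mean over all tested compounds plus 3 SD, cut at about 4.2% in these data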;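 note: 0% = DAX1-transfected cells with DMSO and 100% = empty-vector control cells with DMSO; inhibition shows as a rise in luminescence from relieved DAX1 repression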
Target sequence (P51843 207-470 limits assumed): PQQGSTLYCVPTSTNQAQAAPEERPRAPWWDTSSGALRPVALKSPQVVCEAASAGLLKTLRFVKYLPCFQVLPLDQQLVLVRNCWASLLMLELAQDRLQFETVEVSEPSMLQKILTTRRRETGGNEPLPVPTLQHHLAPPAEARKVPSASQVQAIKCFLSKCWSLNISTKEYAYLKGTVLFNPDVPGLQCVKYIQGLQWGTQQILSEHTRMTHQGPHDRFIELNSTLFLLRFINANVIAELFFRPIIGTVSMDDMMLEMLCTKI
ssDAF-12 act = activators of S. stercoralis DAF-12 nuclear receptor; HEK293 ssDAF-12/GRIP1 lit1-tk-luc reporter, luminescence; % of 3 µM dafachronic acid response; activation, % at 6.8 µM; hit rate 1% among 370,000;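 active = activation above the mean over all tested compounds plus 3 SD, cut at about 0.9% in these data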;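 note: 0% = DMSO-only wells and 100% = 3 µM delta7-dafachronic acid wells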
hgDAF-12 ag = hgDAF-12 agonism, primary luciferase screen; HEK293 GAL4-hgDAF12 UAS-luciferase reporter, agonist luminescence; normalized to butyrate control; activation, % at 6.8 µM; hit rate 1.8% among 370,000; AID 687014;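 active = activation above a cutoff set at the mean of all screened compounds plus 3 SD, cut at about 10% in these data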;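 note: 0% = DMSO wells and 100% = sodium butyrate wells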
DAX1 inh-2 = blocks DAX1 repression of SF-1 activated StAR promoter; HEK293T StAR-luciferase reporter, SF-1/DAX-1 repression relief; hit rate 1.1% among 370,000; inhibition, % at 6.8 µM; AID 652010;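 active = inhibition above the mean over all tested compounds plus 3 SD, cut at about 3.6% in these data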;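 note: 0% = DAX-1 cells with DMSO and 100% = cells lacking DAX-1 with DMSO; higher inhibition means more luminescence from relief of DAX-1 repression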
hcDAF12 agonist = H. contortus DAF-12 activation, primary screen | HEK293 hcDAF-12 lit1-tk-luc reporter, luminescence; 0% DMSO, 100% Δ7-dafachronic acid | activation, % at 6.8 µM | hit rate 1.4% among 370,000 | AID 652067;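 active = activation above the mean of all tested compounds plus 3 SD, cut at about 5.5% in these data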;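 note: 100% = response to 3 µM Δ7-dafachronic acid high control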
LXRb hcDAF ctr = counter-screen for hcDAF-12 agonists: agonists of human LXR-beta | shares compounds with hcDAF12 agonist | activation, % at 6.8 µM | HEK293 Gal4-LXR tk-luc reporter, luminescence, 24 h; normalized: DMSO 0%, positive control 100% | 3,400 tested, under 10 active;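 active = mean percent activation of the reporter above a cutoff set as the average over tested compounds plus their standard deviation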
Target sequence (P55055 whole entry, looked up, the tested form may be a part): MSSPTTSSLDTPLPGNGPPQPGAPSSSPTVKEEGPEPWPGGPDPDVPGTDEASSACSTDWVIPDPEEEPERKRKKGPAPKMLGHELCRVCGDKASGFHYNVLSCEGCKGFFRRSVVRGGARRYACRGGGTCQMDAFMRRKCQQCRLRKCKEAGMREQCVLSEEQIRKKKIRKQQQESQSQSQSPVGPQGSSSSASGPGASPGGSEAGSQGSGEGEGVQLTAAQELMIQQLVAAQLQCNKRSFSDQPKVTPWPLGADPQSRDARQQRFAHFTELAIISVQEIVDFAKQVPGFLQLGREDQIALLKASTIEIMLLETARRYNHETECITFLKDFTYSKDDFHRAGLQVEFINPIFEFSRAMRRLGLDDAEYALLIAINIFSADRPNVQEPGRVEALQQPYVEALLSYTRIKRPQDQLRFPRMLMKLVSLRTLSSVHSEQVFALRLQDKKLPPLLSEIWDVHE
hcDAF12 conf = confirmation of H. contortus DAF-12 agonists; shares compounds with hcDAF12 agonist; HEK293 hcDAF-12 lit1-tk-luc reporter, luminescence; % of Δ7-dafachronic acid response; activation, % at 6.8 µM; hit rate 61% among 3,400;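 active = mean activation across triplicate tests above the threshold derived from the earlier primary screen, cut at about 5.5% in these data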;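 note: 0% = DMSO only wells and 100% = 3 µM Δ7-dafachronic acid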
hgDAF12 conf = confirmation of H. glycines DAF-12 agonists | shares compounds with hgDAF-12 ag | HEK293 GAL4-hgDAF12 luciferase reporter, agonist mode; percent of butyrate response | activation, % at 6.8 µM | hit rate 80% among 3,300;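 active = mean activation over triplicate wells above the hit cutoff derived from the earlier primary screen, cut at about 11% in these data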;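 note: 0% = DMSO low control and 100% = 2 mM sodium butyrate high control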
LXR ag 2 = counter-screen for DAF-12 agonists: agonists of human LXR-beta; shares compounds with hgDAF-12 ag; HEK293 Gal4-LXR luciferase reporter, 24 h; activation, % at 6.8 µM; 3,300 tested, under 10 active; AID 743051;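 active = mean activation of the triplicate above a set limit carried over from the primary screen, none filed active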
Active calls of the source: *; / = not tested or not shown. Rows were chosen to be rich in hits. Some 4.1% of all compounds tested hit in one or more screens of this group.

SMILES | DAX1 inh-1 | ssDAF-12 act | hgDAF-12 ag | DAX1 inh-2 | hcDAF12 agonist | LXRb hcDAF ctr | hcDAF12 conf | hgDAF12 conf | LXR ag 2
Cc1ccc(C(C[N+](=O)[O-])c2c(C)[nH]n(-c3ccccc3)c2=O)cc1 (stereo not given) | 1 | -1 | 2 | 0 | 1 | / | / | / | /
COc1cc(/C=N/O)ccc1OCc1ccc(Cl)cc1 | / | 1 | 19* | 4.0* | 7.9* | 1 | 5.7* | 15* | 1
O=C(Nc1ncccc1Cl)c1cc2ccccc2o1 | 2 | 1 | 16* | 2 | 7.3* | 1 | 6.2* | 18* | 1
Cc1ccc(-c2cnc3ccccc3n2)cc1C | 3 | 1.5* | 14* | 3 | 14* | 2 | 16* | 20* | 1
COc1ccc(Nc2nccc(-c3cccc(N)c3)n2)cc1 | 2 | 1 | 34* | 2 | 13* | 2 | 8.7* | 21* | 1
CC(=O)c1ccc(Nc2nc(C(N)COCc3ccccc3)cs2)cc1 (stereo not given) | / | -1 | -1 | 1 | -1 | / | / | / | /
Nc1c(-c2cccs2)cnn1-c1nc(-c2ccc(Cl)cc2Cl)cs1 | 3 | -1 | 1 | -1 | 1 | / | / | / | /
CC(C)c1nc(SCC(=O)Nc2ccc(C(=O)O)cc2)c2c3c(sc2n1)CCCC3 | 4 | -1 | -1 | 0 | -1 | / | / | / | /
Cn1/c(=N/N=C/c2ccccn2)sc2ccccc21 | / | 1 | 23* | 3 | 8.2* | 1 | 7.1* | 18* | 1
N#Cc1c(NC(=O)c2ccccc2)sc2c1CCCCC2 | 2 | 1.0* | 13* | 3 | 7.0* | 1 | 5.9* | / | /
COC(=O)C(Cc1ccc(O)cc1)NC(=O)c1ccccc1 (stereo not given) | 2 | -1 | 2 | -1 | 0 | / | / | / | /
CC(C)(C)c1ccc(NC(=O)COC(=O)c2ccc(NS(=O)(=O)c3ccc(F)c(F)c3)cc2)cc1 | 1 | -1 | 1 | 0 | -1 | / | / | / | /
CCc1ccc(NC(=O)COc2ccc(F)cc2C(=O)c2cnn(-c3ccccc3)c2)cc1 | 2 | 1 | 18* | 2 | 12* | 0 | 7.8* | 7 | 0
O=C(CSc1nc(-c2ccccc2)cs1)Nc1nccs1 | 0 | -2 | -2 | 1 | -2 | / | / | / | /
O=C(Nc1ccc2cn[nH]c2c1)c1ccccc1F | 2 | 1 | 14* | 3.9* | 7.8* | 1 | 5 | 16* | 1
CSc1ccccc1OCc1cc(C(=O)N[C@H]2CCCCNC2=O)no1 | 1 | 0 | 19* | 4.4* | 7.2* | 1 | 3 | 10 | 0
Cc1ccc2c(c1)c1nnc(SCC(=O)NC3CC3)nc1n2C | 0 | -1 | 4 | 0 | 2 | / | / | / | /
O=C(N/N=C/c1c[nH]c2ccccc12)c1ccc2c(c1)OCCO2 | 3 | 1.7* | 18* | 1 | 13* | 1 | 7.0* | 23* | 1
CCN1CCN(CCC(=O)Nc2ccccc2C)CC1 | -2 | -1 | 0 | 0 | 0 | / | / | / | /
[C-]#[N+][C@]12C(=O)[C@H](C=C(Cl)[C@@]1(C)C=C)C(C)(C)[C@H]1C(=O)N(C)c3cccc2c31 | / | -2 | -4 | -2 | -2 | / | / | / | /
COc1ccc(-c2csc(NC(=O)c3nc(-c4ccccc4)oc3C)n2)cc1 | 0 | 0 | 1 | 0 | -1 | / | / | / | /
CCOc1ccc(CCN2C(=O)C(=O)N([C@@H](CC(C)C)CN3CCC[C@@H]3CN3C(=O)C(=O)NC[C@@H]3Cc3ccccc3)C[C@@H]2Cc2ccc(O)cc2)cc1 | 0 | -1 | 0 | -1 | 0 | / | / | / | /
O=C(CCN1CCCC1)Nc1cccc(Br)c1 | 1 | -1 | -1 | 1 | -1 | / | / | / | /
CN(C)c1ccc(-c2nc3ccccn3c2/N=C/c2ccc(Br)cc2)cc1 | 0 | 1.4* | 16* | 3 | 7.5* | 1 | 5 | 8 | 1
COc1cccc(N/C=C/C(=O)c2ccc(C)cc2)c1 | 3 | 1.4* | 14* | 3 | 8.1* | 2 | 11* | 24* | 1
SMILES | DAX1 inh-1 | ssDAF-12 act | hgDAF-12 ag | DAX1 inh-2 | hcDAF12 agonist | LXRb hcDAF ctr | hcDAF12 conf | hgDAF12 conf | LXR ag 2
Cc1cc(C)nc(Nc2nc3ccccc3s2)n1 | 1 | 0 | 17* | 4.5* | 14* | 2 | 15* | 19* | 1
Cc1ccc(SC[C@H](C)CN2CC[C@H](C(C)(C)C)CCC2=O)cc1 | 1 | -2 | 2 | -1 | -2 | / | / | / | /
CCOc1ccc(-n2c(SCC(=O)Nc3ccc4cn[nH]c4c3)nnc2-c2ccncc2)cc1 | / | -1 | 4 | -1 | -2 | / | / | / | /
NC(=O)c1c(NC(=O)c2ccc(F)cc2)sc2c1CCC2 | 2 | 2.0* | 15* | 2 | 13* | 1 | 12* | 20* | 1
Cc1ccc(Cc2cnc(NC(=O)c3cccs3)s2)cc1 | 2 | 1.5* | 15* | 3.8* | 10* | 2 | 7.3* | 18* | 1
Cc1ccc(C)c(NC(=S)c2ccccn2)c1 | 0 | 0 | 8 | 0 | 2 | / | / | / | /
O=C(Nc1ccc2ccccc2c1)c1ccccc1F | 1 | 1.6* | 19* | 2 | 14* | 2 | 9.3* | 23* | 1
O=C(Nc1ccccc1)C(=O)c1c[nH]c2ccccc12 | 3 | 4.4* | 15* | 2 | 15* | 2 | 17* | 25* | 1
Cc1cc(NC(=O)c2ccc(S(=O)(=O)N(C)C)cc2)no1 | 0 | -2 | 3 | 0 | 2 | / | / | / | /
Cc1ccccc1C=O | 1 | -1 | 2 | 0 | 0 | / | / | / | /
O=C(N/N=C/c1cccs1)c1n[nH]c2c1CCC2 | 2 | 1.8* | 14* | 1 | 7.1* | 1 | 3 | 14* | 1
Cc1ccc(S(=O)(=O)NC(=O)Nc2cccc([N+](=O)[O-])c2)cc1 | 0 | -1 | 1 | -1 | -2 | / | / | / | /
Nc1nnc(CC(=O)N/N=C/c2ccc(-c3ccc(F)cc3)o2)s1 | / | -2 | -1 | 0 | -2 | / | / | / | /
O=c1[nH]c(N/N=C\c2ccc(F)cc2)nc2ccccc12 | 3 | 1.6* | 15* | 4 | 8.4* | 1 | 5 | 18* | 1
Cc1c(C(=O)Nc2ccc3c(c2)OCO3)oc2ccccc12 | 1 | 2.8* | 18* | 2 | 16* | 1 | 16* | 21* | 1
COc1cc(Cn2c3ccc(NC(=O)NCCc4ccccc4)cc3c(=O)n2C)ccc1F | / | -2 | 3 | -2 | -2 | / | / | / | /
